Reference: ChEMBL document CHEMBL3988442, “University of Dundee, Small-Polar-MMV Screening Library” (2021)
For some assays here: Measured potencies and affinities stand elsewhere.

Experiments:
Set-up in all cases: scale not given: direction of the effect not stated beside the values
[1] = molecular target: Protein translocase subunit SecA (Escherichia coli (strain K12)) (UniProt P10408); test: Assay to Identify E. coli SecA ATPase Inhibitors; type: functional; conditions: 30 µM
[2] = molecular target: T1, Ubiquitin-activating enzyme e1, putative (Leishmania donovani (strain BPK282A1)) (UniProt E9BSI1); test: Leishmania donovani Ubiquitin Activating Enzyme (LdE1); type: functional; conditions: 30 µM
T1 sequence (whole entry): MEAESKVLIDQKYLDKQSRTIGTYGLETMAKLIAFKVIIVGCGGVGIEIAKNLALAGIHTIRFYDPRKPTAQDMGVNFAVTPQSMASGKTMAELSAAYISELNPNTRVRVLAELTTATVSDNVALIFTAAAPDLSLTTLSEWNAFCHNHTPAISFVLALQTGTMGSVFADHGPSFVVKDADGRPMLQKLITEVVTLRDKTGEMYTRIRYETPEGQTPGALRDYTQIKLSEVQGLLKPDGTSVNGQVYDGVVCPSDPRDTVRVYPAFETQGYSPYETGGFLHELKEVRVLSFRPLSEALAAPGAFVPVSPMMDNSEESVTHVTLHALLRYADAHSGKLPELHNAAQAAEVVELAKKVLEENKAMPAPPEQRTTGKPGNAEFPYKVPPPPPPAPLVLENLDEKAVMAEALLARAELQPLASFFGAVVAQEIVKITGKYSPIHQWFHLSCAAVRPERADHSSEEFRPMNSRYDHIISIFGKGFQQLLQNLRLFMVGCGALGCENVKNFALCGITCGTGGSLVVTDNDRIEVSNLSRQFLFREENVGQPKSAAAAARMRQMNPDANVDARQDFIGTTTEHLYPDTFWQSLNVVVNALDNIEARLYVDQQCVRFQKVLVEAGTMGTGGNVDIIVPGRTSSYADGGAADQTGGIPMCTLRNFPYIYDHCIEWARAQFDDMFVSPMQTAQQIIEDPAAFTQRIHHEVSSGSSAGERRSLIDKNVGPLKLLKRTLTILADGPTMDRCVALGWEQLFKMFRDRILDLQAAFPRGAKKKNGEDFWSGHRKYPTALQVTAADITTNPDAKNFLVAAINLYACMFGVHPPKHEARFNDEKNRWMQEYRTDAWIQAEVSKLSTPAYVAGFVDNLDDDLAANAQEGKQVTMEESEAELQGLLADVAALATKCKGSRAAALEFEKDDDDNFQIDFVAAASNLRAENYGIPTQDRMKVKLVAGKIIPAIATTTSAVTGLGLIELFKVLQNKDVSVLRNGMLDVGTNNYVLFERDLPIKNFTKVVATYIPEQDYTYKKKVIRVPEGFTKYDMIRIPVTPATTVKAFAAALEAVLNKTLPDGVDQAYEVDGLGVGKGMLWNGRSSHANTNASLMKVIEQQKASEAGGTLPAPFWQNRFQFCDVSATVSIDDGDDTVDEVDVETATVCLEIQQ

[3] = molecular target: AMP-activated protein kinase, AMPK (Homo sapiens) (UniProt P54646+O43741+P54619+Q9UGJ0+Q9Y478+Q13131+Q9UGI9); test: AMP-dependent Kinase enzyme assay. An in vitro enzyme assay that detects ADP turnover that is directly proportional to AMPK activity. This uses naive AMPK that is activated during the assay with MK-8722; type: functional; conditions: 30 µM
[4] = molecular target: Sialic acid-binding Ig-like lectin 9 (Homo sapiens) (UniProt Q9Y336); test: Hs-Siglec9 ALPHAscreen SOP 20170721; conditions: 10 µM
Sialic acid-binding Ig-like lectin 9 (Homo sapiens), sequence (Q9Y336 whole entry): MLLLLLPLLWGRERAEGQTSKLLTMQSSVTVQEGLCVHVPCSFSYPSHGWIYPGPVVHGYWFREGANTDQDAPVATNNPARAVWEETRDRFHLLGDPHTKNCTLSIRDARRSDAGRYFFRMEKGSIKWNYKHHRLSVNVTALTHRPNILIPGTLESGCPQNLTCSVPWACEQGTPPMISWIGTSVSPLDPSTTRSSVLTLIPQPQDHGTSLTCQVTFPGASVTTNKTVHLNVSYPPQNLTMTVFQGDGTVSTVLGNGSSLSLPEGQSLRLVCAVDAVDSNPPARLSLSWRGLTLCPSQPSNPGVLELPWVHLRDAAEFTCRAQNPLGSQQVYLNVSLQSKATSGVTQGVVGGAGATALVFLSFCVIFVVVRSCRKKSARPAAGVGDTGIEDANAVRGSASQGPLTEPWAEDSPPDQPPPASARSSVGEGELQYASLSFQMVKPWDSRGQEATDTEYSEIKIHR

Trypanosoma cruzi = test: Trypanosoma cruzi phosphomannomutase and mannose-1-phosphate guanylyltransferase assay; type: functional; conditions: 10 µM
[5] = molecular target: T2, Arginase-2, mitochondrial (Homo sapiens) (UniProt P78540); test: in vitro enzyme assay to detect the production of urea directly proportional to the activity of Arginase II; type: functional; conditions: 33.3 µM; further: in the data most compounds retested in dose-response had high values
T2 sequence (whole entry): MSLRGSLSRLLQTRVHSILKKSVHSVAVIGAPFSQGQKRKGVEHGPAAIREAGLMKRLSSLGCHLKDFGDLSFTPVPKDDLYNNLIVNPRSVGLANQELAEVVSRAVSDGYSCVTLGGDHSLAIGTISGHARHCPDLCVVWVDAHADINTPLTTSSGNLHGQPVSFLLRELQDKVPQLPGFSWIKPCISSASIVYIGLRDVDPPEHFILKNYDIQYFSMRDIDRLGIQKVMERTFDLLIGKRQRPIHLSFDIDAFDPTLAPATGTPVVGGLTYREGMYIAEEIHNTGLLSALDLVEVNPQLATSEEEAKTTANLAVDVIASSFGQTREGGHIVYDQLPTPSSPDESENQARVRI

[6] = molecular target: T3, Proteasome subunit beta (Trypanosoma cruzi) (UniProt O96673); test: Trypanosoma cruzi proteasome chymotrypsin-like activity (TcProtChymo) assay.; further: in the data most compounds retested in dose-response had high values; type: functional; conditions: 9.37 µM
T3 sequence (whole entry): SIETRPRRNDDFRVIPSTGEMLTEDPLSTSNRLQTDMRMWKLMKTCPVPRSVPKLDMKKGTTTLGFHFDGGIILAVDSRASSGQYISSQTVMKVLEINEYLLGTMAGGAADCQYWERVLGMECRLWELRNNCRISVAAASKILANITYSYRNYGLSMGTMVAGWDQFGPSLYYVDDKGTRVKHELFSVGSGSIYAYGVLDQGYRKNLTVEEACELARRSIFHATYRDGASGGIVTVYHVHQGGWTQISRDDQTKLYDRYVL

Homo sapiens = organism: Homo sapiens; test: To identify inhibition of the IFN signalling (Jak-Stat) pathway via expression of an eGFP reporter gene under the control of an IFN-stimulated response element (ISRE) containing MxA promoter.; type: functional; conditions: 30 µM
[7] = molecular target: T4, Tyrosyl-tRNA synthetase, putative (Trypanosoma cruzi (strain CL Brener)) (UniProt Q4DSP6); test: Trypanosoma cruzi tyrosyl tRNA synthetase (TcYRS) _High Tyrosine SOP; type: functional; conditions: 30 µM; further: in the data most compounds retested in dose-response had high values
T4 sequence (whole entry): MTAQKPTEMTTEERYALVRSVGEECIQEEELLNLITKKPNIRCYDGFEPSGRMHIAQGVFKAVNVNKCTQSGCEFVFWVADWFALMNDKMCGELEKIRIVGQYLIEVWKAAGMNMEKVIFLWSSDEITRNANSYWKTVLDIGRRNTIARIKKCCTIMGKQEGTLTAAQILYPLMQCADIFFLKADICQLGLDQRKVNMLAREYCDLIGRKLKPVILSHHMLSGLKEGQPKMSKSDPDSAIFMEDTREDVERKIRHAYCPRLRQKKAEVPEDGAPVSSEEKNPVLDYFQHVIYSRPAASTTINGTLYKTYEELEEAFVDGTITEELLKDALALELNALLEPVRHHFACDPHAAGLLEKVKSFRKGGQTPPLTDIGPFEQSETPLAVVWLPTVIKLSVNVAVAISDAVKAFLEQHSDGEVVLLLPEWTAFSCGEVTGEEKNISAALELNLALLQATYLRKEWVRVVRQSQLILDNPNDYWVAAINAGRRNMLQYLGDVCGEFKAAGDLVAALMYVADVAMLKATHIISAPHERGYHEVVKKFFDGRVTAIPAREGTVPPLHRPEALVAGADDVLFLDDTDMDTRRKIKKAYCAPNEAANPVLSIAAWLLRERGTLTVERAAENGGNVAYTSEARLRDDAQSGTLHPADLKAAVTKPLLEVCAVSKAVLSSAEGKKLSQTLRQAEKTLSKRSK

[8] = molecular target: T4, Tyrosyl-tRNA synthetase, putative (Trypanosoma cruzi (strain CL Brener)); test: Trypanosoma cruzi tyrosyl tRNA synthetase (TcYRS) SOP; type: functional; conditions: 30 µM
[9] = molecular target: Chromo domain-containing protein 1 (Saccharomyces cerevisiae (strain ATCC 204508 / S288c) (Baker's yeast)) (UniProt P32657); test: ScCHD-1 Enzyme Inhibition Assay; type: functional; conditions: 30 µM; further: in the data most compounds retested in dose-response had high values
Chromo domain-containing protein 1 (Saccharomyces cerevisiae (strain ATCC 204508 / S288c) (Baker's yeast)), sequence (P32657 whole entry, the tested form may be a part): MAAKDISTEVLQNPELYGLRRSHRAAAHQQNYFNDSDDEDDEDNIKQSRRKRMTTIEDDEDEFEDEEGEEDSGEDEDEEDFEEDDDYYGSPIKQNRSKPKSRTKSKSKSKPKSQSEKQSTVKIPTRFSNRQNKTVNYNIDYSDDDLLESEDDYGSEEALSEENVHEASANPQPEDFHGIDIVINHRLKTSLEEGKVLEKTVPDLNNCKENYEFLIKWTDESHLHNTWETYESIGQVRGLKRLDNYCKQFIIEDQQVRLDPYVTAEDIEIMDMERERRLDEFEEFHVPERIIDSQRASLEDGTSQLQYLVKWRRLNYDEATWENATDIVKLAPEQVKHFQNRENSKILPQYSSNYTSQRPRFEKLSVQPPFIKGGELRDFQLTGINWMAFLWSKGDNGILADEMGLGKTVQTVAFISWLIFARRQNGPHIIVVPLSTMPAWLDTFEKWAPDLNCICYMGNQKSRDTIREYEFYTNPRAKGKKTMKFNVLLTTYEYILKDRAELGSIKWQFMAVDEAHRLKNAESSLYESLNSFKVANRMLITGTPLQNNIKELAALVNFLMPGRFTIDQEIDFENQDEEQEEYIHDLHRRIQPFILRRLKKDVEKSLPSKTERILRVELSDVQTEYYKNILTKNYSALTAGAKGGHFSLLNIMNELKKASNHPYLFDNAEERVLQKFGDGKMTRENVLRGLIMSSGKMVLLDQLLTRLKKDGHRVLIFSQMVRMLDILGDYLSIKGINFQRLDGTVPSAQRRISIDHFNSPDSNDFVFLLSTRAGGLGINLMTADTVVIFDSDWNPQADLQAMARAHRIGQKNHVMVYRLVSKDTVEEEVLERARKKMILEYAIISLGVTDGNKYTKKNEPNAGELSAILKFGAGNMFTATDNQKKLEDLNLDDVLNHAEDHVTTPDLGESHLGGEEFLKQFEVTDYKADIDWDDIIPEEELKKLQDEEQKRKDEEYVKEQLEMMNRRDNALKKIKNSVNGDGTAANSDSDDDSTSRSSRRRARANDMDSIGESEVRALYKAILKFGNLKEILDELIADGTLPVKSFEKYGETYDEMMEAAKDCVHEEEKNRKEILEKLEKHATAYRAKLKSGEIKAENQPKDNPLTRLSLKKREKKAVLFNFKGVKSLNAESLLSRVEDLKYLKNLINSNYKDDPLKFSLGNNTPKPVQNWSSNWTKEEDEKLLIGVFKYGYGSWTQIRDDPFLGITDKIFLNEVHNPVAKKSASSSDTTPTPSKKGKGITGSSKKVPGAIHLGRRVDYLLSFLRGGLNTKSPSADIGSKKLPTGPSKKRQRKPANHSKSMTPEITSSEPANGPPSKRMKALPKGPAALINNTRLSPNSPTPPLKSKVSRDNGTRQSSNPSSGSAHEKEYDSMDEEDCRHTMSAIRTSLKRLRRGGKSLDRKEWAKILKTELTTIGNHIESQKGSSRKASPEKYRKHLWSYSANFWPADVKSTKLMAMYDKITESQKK

Protein translocase subunit SecA (Escherichia coli (strain K12)), sequence (P10408 whole entry): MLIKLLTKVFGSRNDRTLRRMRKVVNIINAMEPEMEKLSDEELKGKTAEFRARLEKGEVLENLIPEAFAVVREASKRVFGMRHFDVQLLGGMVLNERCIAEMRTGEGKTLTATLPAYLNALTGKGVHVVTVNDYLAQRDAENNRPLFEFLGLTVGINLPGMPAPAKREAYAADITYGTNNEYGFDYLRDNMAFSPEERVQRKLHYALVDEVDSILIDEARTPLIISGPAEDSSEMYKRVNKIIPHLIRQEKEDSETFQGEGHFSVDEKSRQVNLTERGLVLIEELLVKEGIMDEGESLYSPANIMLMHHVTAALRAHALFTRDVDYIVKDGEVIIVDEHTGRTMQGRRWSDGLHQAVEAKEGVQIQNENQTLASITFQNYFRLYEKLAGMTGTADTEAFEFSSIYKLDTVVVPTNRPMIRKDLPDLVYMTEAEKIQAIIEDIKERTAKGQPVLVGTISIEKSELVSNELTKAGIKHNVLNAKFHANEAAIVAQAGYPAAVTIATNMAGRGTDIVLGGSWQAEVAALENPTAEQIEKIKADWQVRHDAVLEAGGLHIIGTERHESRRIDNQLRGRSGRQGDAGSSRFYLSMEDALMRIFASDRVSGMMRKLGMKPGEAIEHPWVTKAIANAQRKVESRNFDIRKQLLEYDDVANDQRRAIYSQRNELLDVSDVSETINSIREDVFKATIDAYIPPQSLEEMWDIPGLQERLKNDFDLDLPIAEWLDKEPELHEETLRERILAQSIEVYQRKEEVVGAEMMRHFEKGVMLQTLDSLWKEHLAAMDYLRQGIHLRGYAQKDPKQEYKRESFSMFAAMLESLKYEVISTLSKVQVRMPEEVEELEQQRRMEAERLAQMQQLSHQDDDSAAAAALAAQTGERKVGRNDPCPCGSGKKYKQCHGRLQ

| Compound | Percent Effect [1] [%] | Percent Effect [2] [%] | Percent Effect [3] [%] | Percent Effect [4] [%] | Percent Effect (Trypanosoma cruzi) [%] | Percent Effect [5] [%] | Percent Effect [6] [%] | Percent Effect (Homo sapiens) [%] | Percent Effect [7] [%] | Percent Effect [8] [%] | Percent Effect [9] [%] |
| --- | --- | --- | --- | --- | --- | --- | --- | --- | --- | --- | --- |
| COc1ccc(CN(C)CC2CCCN2c2cccnn2)cc1F (configuration not stated) | 1.17 | 15.6 | 13.3 | -7.91 | -2.25 | -7.79 | 13.8 | 18.7 | 7.62 | 18.8 | -22.1 |
| NC(=O)NCC1CCCCN1C(=O)c1cccc(C(F)(F)F)c1 (configuration not stated) | -6.54 | 21.1 | -2.74 | 13.3 | 4.95 | -6.47 | 2.79 | -1.19 | 5.42 | 16.1 | -9.06 |
| Cc1nc(CN(C)C2CCN(Cc3sc(C)nc3C)C2)no1 (configuration not stated) | -3.5 | 7.89 | -14.6 | 4.01 | 7.38 | 0 | 20.6 | 2.16 | 4.43 | 11.1 | -3.08 |
| Cc1noc(Cl)c1CCC(=O)N1CCCCC1Cn1cccn1 (configuration not stated) | -5.73 | 5.26 | 1.98 | -0.589 | 1.85 | -2.37 | 9.3 | -6.24 | 3.19 | 5.2 | -7.11 |
| COCc1nn(C(C)C)c2c1CCN(Cc1ccc(C)s1)C2 | -2.06 | 2.74 | -1.91 | -1.63 | 0.198 | 5.99 | 7.62 | 1.17 | 2.08 | 3.7 | -2.29 |
| COc1ccc(CN2C[C@@H]3CCCO[C@@H]3[C@H](NS(C)(=O)=O)C2)cc1 | 0.295 | 13.3 | -2.32 | 4.91 | 2.9 | -48.2 | 5.13 | -24.2 | 6.25 | 25 | -6.84 |
| O=C(NCC1CCOC1)c1cc(-c2cccc(Cl)c2)on1 (configuration not stated) | -3.92 | 18.2 | 1.45 | 3.45 | 0 | 4.27 | 16.7 | 14.6 | 5.83 | 14.6 | -5.69 |
| Cc1nc(Nc2nnc(C)s2)cc(C2CCCN2C)n1 (configuration not stated) | -1.27 | 16 | 3.75 | -11.6 | -2.95 | -4.43 | 15.1 | 29.1 | 2.13 | 3.85 | -6.23 |
| Cc1cc(C(F)(F)F)c2c(C3CCN(S(=O)(=O)N(C)C)CC3)noc2n1 | -2.53 | 12.2 | 6.65 | 11.8 | -0.395 | 1.62 | 6.55 | 3.27 | 6.45 | 16.9 | -15.2 |
| Cc1cc(CN2CC[C@H]3C(=O)N(c4ccccc4)CCO[C@H]3C2)no1 | -3.31 | 21.3 | 1.48 | -6.56 | -4.92 | -2.1 | 8.37 | 19.1 | 2.13 | 11.5 | -1.25 |
| CC(c1ccccc1)n1c(SCC(=O)O)nnc1-c1ccccc1Cl (configuration not stated) | -3.8 | 15.3 | -8.09 | 28.7 | 4.57 | -3.53 | 9.65 | 13.3 | 4.21 | 12.8 | -5.19 |
| CC(NC(=O)NCc1cccc(N2CCCC2=O)c1)c1ccccc1 (configuration not stated) | -2.62 | 7.79 | 4.82 | 12.6 | 3.23 | -10.7 | 7.36 | -2.7 | 1.91 | 11.8 | -21.1 |
| CCN1CCC(c2nc3ccc(NC(C)C)cn3n2)CC1 | -3.94 | -2.7 | -138 | -3.17 | 7.62 | -1.25 | 4.48 | -12.5 | 5.94 | 11 | 0.337 |
| COc1ccc(-n2ccc(C(=O)N3CCC(C(N)=O)C3)n2)cc1 (configuration not stated) | -7.71 | 8.11 | -1.34 | 6.17 | -4.55 | 1.29 | -1.44 | 16.4 | 2.97 | 3.66 | -1.19 |
| CCN1CCN(C2CCN(Cc3nc4ccccc4o3)CC2)C1=O | -1.89 | 10.4 | 0.349 | -1.67 | 1.67 | -2.74 | 14.2 | -19 | 7.62 | 21.2 | -20.3 |
| CCNC(=O)N1CCCCC1CCNS(C)(=O)=O (configuration not stated) | -1.55 | 5.41 | -3.93 | 3.76 | 8.3 | -3.33 | 13.3 | 6.93 | 7.94 | 9.76 | -1.52 |
| O=C(c1ccnnc1)N1C[C@@H]2CC[C@H](Oc3cccc(F)c3)[C@@H]2C1 | -4.43 | -1.35 | 15.2 | -2.19 | -6.13 | 1.16 | 2.34 | -7.87 | 1.07 | -3.9 | -7.63 |
| O=C(c1cnccn1)N1CCOC2(CCN(Cc3ccsc3)CC2)C1 | -1.55 | 0 | 2.03 | 7.22 | 1.16 | -52.1 | 0 | -18.7 | 2.08 | 2.5 | -4.34 |
| CC(C(=O)Nc1ccc(N2CCCC2)nc1)n1ccnc1 (configuration not stated) | -1.03 | 5.41 | -13.4 | 11.1 | 0.0943 | -8.82 | 8.65 | 28.6 | 5.42 | 16.1 | -8.67 |
| O=C(NCCCN1CCCC1=O)Nc1ccc(Br)cc1Cl | -4.26 | -4 | 3.31 | 6.15 | 3.14 | -3.7 | 7.02 | 8.83 | 0 | 2.56 | -2.19 |
| Cc1nnc2n1CCN(Cc1csc(Cc3ccccc3)n1)C2 | -5.45 | 5.41 | -7.1 | 3.42 | 3.25 | 4.62 | 3.41 | 8.73 | 8.91 | 15.8 | -1.48 |
| CC(C)c1noc(CCC(=O)NC(C)c2nnc3n2CCCCC3)n1 (configuration not stated) | -2.21 | -2.7 | -3.53 | -8.65 | -1.47 | -2.23 | 2.83 | -7.58 | -9.68 | 1.24 | 80 |
